This passage reports outcome and AC50 results from PubChem BioAssay (EPA / NIEHS).

Common to all, as to conditions: mRNA level, 48 h; actives raise or lower the signal
Read-out in test [1]: Heat shock 70 kDa protein 1 (HSPA1A), gene 3303
Nature of the test: LTEA_HepaRG_HSPA1A: Life Technologies and Expression Analysis (LTEA) Assay for Heat shock 70 kDa protein 1 (HSPA1A) using HepaRG (AID 2283502). In a few lines: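 Differentiated human HepaRG cells in serum-free induction medium were exposed in duplicate for 48 h to eight concentrations (top 100 uM, half-log steps, 0.5% DMSO). HSPA1A mRNA was quantified by qRT-PCR, normalized to ACTB, GAPDH and POLR2A, and fitted bidirectionally against DMSO.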

Read-out in test [2]: Hypoxia-inducible factor 1-alpha (Homo sapiens) (UniProt Q16665)
Nature of the test: LTEA_HepaRG_HIF1A: Life Technologies and Expression Analysis (LTEA) Assay for Hypoxia-inducible factor 1 (HIF1A) Trancription factor using HepaRG (AID 2283503). In a few lines: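 HepaRG, 48 h exposure, 8-pt half-log series from 100 uM, 0.5% DMSO vehicle, duplicates. Readout: HIF1A transcript by qRT-PCR (Fluidigm array), housekeeping-normalised. Bidirectional curve fit vs DMSO baseline.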

Read-out in test [3]: 3-Hydroxy-3-Methylglutaryl-CoA Synthase 2 (HMGCS2), HMGCS2 (gene 3158)
Nature of the test: LTEA_HepaRG_HMGCS2: Life Technologies and Expression Analysis (LTEA) Assay for 3-Hydroxy-3-Methylglutaryl-CoA Synthase 2 (HMGCS2) using HepaRG (AID 2283504). The procedure, abridged: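 HepaRG, plated 48 h then switched to serum-free induction media; cmpd 8-pt, max 100 uM, 1/2-log, 0.5% DMSO, n=2, 48 h. HMGCS2 mRNA by Fluidigm TaqMan qRT-PCR, ACTB/GAPDH/POLR2A norm; bidirectional fit vs DMSO.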

Read-out in another test: HGF (gene 3082)
Description: LTEA_HepaRG_HGF: Life Technologies and Expression Analysis (LTEA) Assay for Hepatocyte Growth Facto (HGF) using HepaRG (AID 2283505). In a few lines: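 Read-out is HGF transcript level by qRT-PCR, normalized to three housekeeping genes, fitted bidirectionally against 0.5% DMSO vehicle. Human HepaRG cells received test chemicals for 48 h at up to 100 uM.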

Read-out in test [4]: Insulin Like Growth Factor 1 (IGF1), IGF1 (gene 3479)
Description: LTEA_HepaRG_IGF1: Life Technologies and Expression Analysis (LTEA) Assay for Insulin Like Growth Factor 1 (IGF1) using HepaRG (AID 2283506). In a few lines: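 Differentiated human HepaRG cells were dosed for 48 h in serum-free induction medium with 0.5% DMSO, eight half-log concentrations up to 100 uM, in duplicate. IGF1 mRNA was quantified by qRT-PCR normalized to ACTB, GAPDH, POLR2A; bidirectional fitting versus DMSO.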

Read-out in test [5]: Intercellular Adhesion Molecule 1 (ICAM1), ICAM1 (gene 3383)
Description: LTEA_HepaRG_ICAM1: Life Technologies and Expression Analysis (LTEA) Assay for Intercellular Adhesion Molecule 1 (ICAM1) using HepaRG (AID 2283507). In a few lines: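 Readout is qRT-PCR mRNA level, normalized to three housekeeping genes and fitted bidirectionally against 0.5% DMSO vehicle. Human HepaRG cultures received compound for 48 h, top concentration 100 uM with half-log dilutions.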

Read-out in test [6]: Insulin-like growth factor-binding protein 1 (IGFBP1), IGFBP1 (gene 3484)
Nature of the test: LTEA_HepaRG_IGFBP1: Life Technologies and Expression Analysis (LTEA) Assay for Insulin-like growth factor-binding protein 1 (IGFBP1) using HepaRG (AID 2283508). The procedure, abridged: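 Thawed HepaRG cells are plated for 48 h, switched to serum-free induction medium, then dosed in duplicate for another 48 h (100 uM top, half-log steps). Lysates in RLT go to qRT-PCR, and gain or loss of signal is fitted relative to vehicle.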

Read-out in test [7]: Interleukin 6 (IL6), IL6 (gene 3569)
Nature of the test: LTEA_HepaRG_IL6: Life Technologies and Expression Analysis (LTEA) Assay for Interleukin 6 (IL6) using HepaRG (AID 2283509). In a few lines: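 Differentiated human HepaRG cells, plated 48 h then switched to serum-free induction medium, were exposed in duplicate for 48 h to eight half-log concentrations up to 100 uM in 0.5% DMSO. IL6 mRNA measured by qRT-PCR, normalized to ACTB/GAPDH/POLR2A.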

Read-out in test [8]: Interleukin 6 Receptor (IL6R), IL6R (gene 3570)
Description: LTEA_HepaRG_IL6R: Life Technologies and Expression Analysis (LTEA) Assay for Interleukin 6 Receptor (IL6R) using HepaRG (AID 2283510).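 As to AC50: TaqMan qRT-PCR signal normalized to ACTB GAPDH and POLR2A housekeeping genes.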 In a few lines: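 Differentiated human HepaRG cells, plated 48 h then switched to serum-free induction medium, were dosed in duplicate for 48 h at eight half-log concentrations up to 100 uM in 0.5% DMSO. IL6R mRNA quantified by qRT-PCR, normalized to ACTB/GAPDH/POLR2A; bidirectional fit versus DMSO.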

Read-out in test [9]: Potassium channel subfamily K member 1 (KCNK1), KCNK1 (gene 3775)
Description: LTEA_HepaRG_KCNK1: Life Technologies and Expression Analysis (LTEA) Assay for Potassium channel subfamily K member 1 (KCNK1) using HepaRG (AID 2283511). In a few lines:
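Differentiated human HepaRG cells in serum-free induction medium were exposed in duplicate for 48 h to 8 half-log concentrations up to 100 uM in 0.5% DMSO. KCNK1 mRNA was measured by TaqMan qRT-PCR, normalized to ACTB, GAPDH and POLR2A, and fitted bidirectionally versus DMSO.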

Read-out in test [10]: Keratin 19 (KRT19), KRT19 (gene 3880)
Nature of the test: LTEA_HepaRG_KRT19: Life Technologies and Expression Analysis (LTEA) Assay for Keratin 19 (KRT19) using HepaRG (AID 2283512). The procedure, abridged: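 KRT19 transcript levels, measured by Fluidigm qRT-PCR against three housekeeping genes, are fitted for gain or loss of signal relative to DMSO. Human HepaRG cells receive test chemicals (top 100 uM, half-log steps, 0.5% DMSO) for 48 hours.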

Read-out in test [11]: JUN Transcription Factor, JUN (gene 3725)
Nature of the test: LTEA_HepaRG_JUN: Life Technologies and Expression Analysis (LTEA) Assay for JUN Transcription Factor using HepaRG (AID 2283513). The procedure, abridged:
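Differentiated HepaRG cells were exposed to chemicals for 48 h in serum-free induction medium, 8 concentrations from 100 uM in half-log steps, 0.5% DMSO vehicle, in duplicate. JUN mRNA was quantified by TaqMan qRT-PCR, normalized to ACTB, GAPDH, POLR2A.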

Read-out in test [12]: Lipase C (LIPC), LIPC (gene 3990)
Nature of the test: LTEA_HepaRG_LIPC: Life Technologies and Expression Analysis (LTEA) Assay for Lipase C (LIPC) using HepaRG (AID 2283514). The procedure, abridged:
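Differentiated human HepaRG cells in serum-free induction medium were exposed in duplicate for 48 h to eight concentrations (top 100 uM, half-log steps, 0.5% DMSO). LIPC mRNA was quantified by TaqMan qRT-PCR, normalized to ACTB, GAPDH and POLR2A, with bidirectional fitting versus DMSO.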

Read-out in test [13]: Lipoprotein lipase (LPL), LPL (gene 4023)
Description: LTEA_HepaRG_LPL: Life Technologies and Expression Analysis (LTEA) Assay for Lipoprotein lipase (LPL) using HepaRG (AID 2283515). In a few lines:
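Differentiated human HepaRG cells in serum-free induction medium were exposed in duplicate for 48 h to eight half-log concentrations (top 100 uM) in 0.5% DMSO. LPL mRNA was quantified by TaqMan qRT-PCR, normalized to ACTB, GAPDH and POLR2A.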

Read-out in test [14]: MicroRNA 122 (MIR122), gene 406906
Description: LTEA_HepaRG_MIR122: Life Technologies and Expression Analysis (LTEA) Assay for MicroRNA 122 (MIR122) using HepaRG (AID 2283516). Also: the transcript read is the microRNA miR-122. The procedure, abridged: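 Differentiated human HepaRG cells were exposed 48 h in serum-free induction medium to eight half-log concentrations (top 100 uM, 0.5% DMSO). Transcript level was measured by TaqMan qRT-PCR, normalized to ACTB, GAPDH and POLR2A, and fitted bidirectionally versus DMSO.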

Read-out in test [15]: matrix metalloproteinase-10 (MMP10), MMP10 (gene 4319)
Nature of the test: LTEA_HepaRG_MMP10: Life Technologies and Expression Analysis (LTEA) Assay for matrix metalloproteinase-10 (MMP10) using HepaRG (AID 2283517). In a few lines:
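HepaRG, collagen I, ~100,000 cells/well; serum-free induction medium; 48 h exposure, duplicate, 8-pt half-log to 100 uM, 0.5% DMSO. Readout: TaqMan qRT-PCR, normalized to ACTB/GAPDH/POLR2A; bidirectional fit vs DMSO.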

Read-out in another test: MYC, MYC (gene 4609)
Description: LTEA_HepaRG_MYC: Life Technologies and Expression Analysis (LTEA) Assay for MYC using HepaRG (AID 2283518). The procedure, abridged:
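HepaRG, ~100,000 cells/well, collagen I; 48 h plating; serum-free induction medium; 48 h dosing, duplicate, 100 uM top, half-log, 0.5% DMSO; total RNA → qRT-PCR MYC; gain/loss fit vs DMSO.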

Read-out in test [16]: matrix metalloproteinase-3 (MMP3), MMP3 (gene 4314)
Description: LTEA_HepaRG_MMP3: Life Technologies and Expression Analysis (LTEA) Assay for matrix metalloproteinase-3 (MMP3) using HepaRG (AID 2283519). In a few lines:
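Differentiated human HepaRG cells, plated 48 h on collagen I, were exposed in duplicate for 48 h in serum-free induction medium to eight half-log concentrations up to 100 uM in 0.5% DMSO. MMP3 mRNA was quantified by TaqMan qRT-PCR, normalised to ACTB, GAPDH and POLR2A.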

Read-out in test [17]: Paternally Expressed 10 (PEG10), PEG10 (gene 23089)
Nature of the test: LTEA_HepaRG_PEG10: Life Technologies and Expression Analysis (LTEA) Assay for Paternally Expressed 10 (PEG10) using HepaRG (AID 2283520). The procedure, abridged: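 Differentiated HepaRG cells, plated 48 h then switched to serum-free induction medium, were exposed in duplicate for 48 h to eight half-log concentrations topping at 100 uM in 0.5% DMSO. PEG10 mRNA was quantified by TaqMan qRT-PCR, normalised to ACTB, GAPDH and POLR2A.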

Calls of active or inactive are those of the source. The calls were made as follows: active = hit-call score of the fitted dose curve at least 0.9, where 1 is the maximum; inactive = score below 0.9.

Hypoxia-inducible factor 1-alpha (Homo sapiens), sequence (Q16665 whole entry, looked up): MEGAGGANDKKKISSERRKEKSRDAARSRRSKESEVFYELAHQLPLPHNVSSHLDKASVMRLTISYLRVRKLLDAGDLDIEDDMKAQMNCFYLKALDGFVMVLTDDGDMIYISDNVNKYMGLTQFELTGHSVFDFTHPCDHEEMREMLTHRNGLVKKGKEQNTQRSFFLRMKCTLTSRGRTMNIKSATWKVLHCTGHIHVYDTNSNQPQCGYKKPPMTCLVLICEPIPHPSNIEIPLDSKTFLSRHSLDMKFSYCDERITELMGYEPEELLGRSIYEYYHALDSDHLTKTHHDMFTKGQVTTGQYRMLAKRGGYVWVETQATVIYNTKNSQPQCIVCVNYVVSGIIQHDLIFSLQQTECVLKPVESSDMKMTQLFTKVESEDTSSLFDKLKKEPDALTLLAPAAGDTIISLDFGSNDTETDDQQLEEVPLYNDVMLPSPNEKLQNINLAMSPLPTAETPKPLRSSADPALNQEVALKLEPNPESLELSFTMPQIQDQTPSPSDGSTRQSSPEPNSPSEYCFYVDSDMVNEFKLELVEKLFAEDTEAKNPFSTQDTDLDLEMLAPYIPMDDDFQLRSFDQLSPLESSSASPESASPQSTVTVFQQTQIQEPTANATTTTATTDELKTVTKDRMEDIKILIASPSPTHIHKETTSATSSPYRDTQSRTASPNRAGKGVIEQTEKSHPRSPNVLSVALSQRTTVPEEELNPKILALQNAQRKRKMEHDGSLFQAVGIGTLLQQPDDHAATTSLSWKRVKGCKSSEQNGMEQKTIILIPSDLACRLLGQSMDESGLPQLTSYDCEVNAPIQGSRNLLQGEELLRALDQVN

For `CNC(=O)ON=CC(C)(C)SC`, the compound was classed as inactive (in [1]; in test [2]; in test [3]; in the test with HGF (gene 3082); in test [4]; in [5]). The call in test [6], in [7], in test [8], in test [9], in test [10] and in test [11] was inactive. Further, the outcome in [12] was “inactive”; in test [13], “inactive”; in test [14] it was “inactive”; in test [15], “inactive”; in the test with MYC, MYC (gene 4609), “inactive”; in test [16], “inactive”. Moreover, the compound was classed as inactive in test [17].
Usually AC50 stands for the midpoint of the concentration-response curve, whichever way the signal moves. `O=C(Nc1ccccc1)Nc1ccnc(Cl)c1`: the AC50 in test [1] is 84.2 µM (active); in test [3] it was 28.6 µM (active); with HGF (gene 3082), 78 µM (active); in test [4], 28.3 µM (active); in test [6] it was 63.4 µM (active); in [7], 93.9 µM (active). In addition, the AC50 in test [8] is 76.2 µM (active); in [10], 28.1 µM (active); in [12] it was 24 µM (active); in [13] it was 81.8 µM (active); in [17] it was 31.8 µM (active). Moreover, the compound was called inactive in test [2], in test [5], in test [9], in test [11], in test [14] and in [15]. For the same compound, the outcome with MYC, MYC (gene 4609) was “inactive”; in test [16] it was “inactive”.
In the case of `CCOC(=O)C(Cl)Cc1cc(-n2nc(C)n(C(F)F)c2=O)c(F)cc1Cl` (stereo not drawn), the result (in [1]; in test [2]; in test [3]; in the test with HGF (gene 3082); in [4]; in [5]) was inactive. The compound was called inactive in test [6], in test [7], in [8], in [9], in [10] and in [11]. The outcome in test [13] is “inactive”; in test [14], “inactive”; in test [15], “inactive”; with MYC, MYC (gene 4609) it was “inactive”; in [16], “inactive”; in test [17] it was “inactive”.
Consider `COc1cnc(OC)n2nc(NS(=O)(=O)c3c(OCC(F)F)cccc3C(F)(F)F)nc12`, for which the AC50 was 50 µM (active) in test [1], 31.8 µM (active) in test [3] and 10.3 µM (active) in [4]. Also, the call (in [2]; in the test with HGF (gene 3082); in [5]; in [6]; in [7]; in [8]) was inactive. The call in [9], in test [10], in [11], in test [12], in test [13] and in [14] was inactive. For the same compound, the outcome in test [15] is “inactive”; with MYC, MYC (gene 4609), “inactive”; in test [16], “inactive”; in test [17], “inactive”.
In the case of `Oc1ccccc1-c1ccccc1`, the compound was classed as inactive (in test [1]; in test [2]; in [3]; with HGF (gene 3082); in test [4]; in test [5]). Moreover, the outcome in test [6], in test [7], in test [8], in test [9], in test [10] and in test [11] was inactive. For the same compound, the outcome in [12] is “inactive”; in [14], “inactive”; in [15], “inactive”; with MYC, MYC (gene 4609), “inactive”; in [16], “inactive”; in [17], “inactive”.
